Compound activity: PubChem BioAssay, National Center for Advancing Translational Sciences (NCATS)
HPGD block = qHTS Assay for Inhibitors of HPGD (15-Hydroxyprostaglandin Dehydrogenase); 15-hydroxyprostaglandin dehydrogenase [NAD(+)] (Homo sapiens), P15428; purified HPGD, NADH fluorescence kinetic, PGE2 substrate; Potency, µM, without a hit: at the highest dose activity change, negative = inhibition, usual class: inhibitors; 150,000 tested, 4.3% active; active means well fitted inhibition curve with a large enough effect, not every such curve was filed as active; inconclusive means small, poorly fitted or top-dose-only effect, or another doubt; inactive means no such curve, though single readings can be large or run the other way; further: on the % scale 0 is the no-effect control and ±100 the full control effect
Target sequence (P15428 whole entry, looked up): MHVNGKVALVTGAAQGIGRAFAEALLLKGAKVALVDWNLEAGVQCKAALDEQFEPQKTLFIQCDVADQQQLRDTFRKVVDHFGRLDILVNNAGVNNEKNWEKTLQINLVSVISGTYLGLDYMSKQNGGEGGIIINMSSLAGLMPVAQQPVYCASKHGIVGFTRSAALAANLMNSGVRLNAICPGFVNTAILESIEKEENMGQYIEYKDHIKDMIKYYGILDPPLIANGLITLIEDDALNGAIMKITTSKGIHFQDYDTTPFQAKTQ
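20 nM HPGD preincubated 15 min at room temperature with compound in 50 mM Tris-HCl pH 8, 0.01% Tween 20. Started with 1 mM NAD+ and 30 uM prostaglandin E2; NADH fluorescence (360/450 nm) read 5 times over 30-s intervals, last minus first.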
ALDH1A1 inh = qHTS Assay for Inhibitors of Aldehyde Dehydrogenase 1 (ALDH1A1); Purified ALDH1A1, NADH fluorescence, propionaldehyde substrate; 220,000 tested, 7.3% active; Aldehyde dehydrogenase 1A1 (Homo sapiens), P00352; Potency, µM (series often up to 75.3 µM), for the others: at the top dose activity, negative = inhibition, most hits filed as inhibitors; AID 1030, 2008; active means well fitted inhibition curve with a large enough effect, not every such curve was filed as active; inconclusive means small, poorly fitted or top-dose-only effect, or another doubt; inactive means no such curve, though single readings can be large or run the other way;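 further: plate controls were no enzyme wells and a reference inhibitor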
HTT cytoprotect = qHTS Multiplex Assay to Identify Dual Action Probes in a Cell Model of Huntington: Cytoprotection (ATP) | Potency, µM (series often up to 56.4 µM), for inactives: cytoprotection (ATP increase), hits mostly activators | PC12 HTT-Q103 induced, cytoprotection, ATP luminescence, 40 h | AID 1471, 2008 | 230,000 tested, 0.14% active; further: % of control where 0% means no effect; nearly all actives have a fitted effect of over 45% in size
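Huntington model: PC12 line, ecdysone-inducible HTTQ103 exon1–GFP, tebufenozide 100 nM. Test articles in a dose series. Endpoint luminescence from cellular ATP.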
KinaseGlo FLuc = Counterscreen for Luciferase (Kinase-Glo TM) Inhibition. AID 1379, 2008. Potency, µM (top dose mostly 38.3 µM), for the others: at the highest dose activity change, negative = inhibition, hits mostly inhibitors. 200,000 tested, 0.28% active. Luciferin 4-monooxygenase (Photuris pensylvanica), Q27757. Kinase-Glo luciferase, ATP luminescence, 8 min; further: on the % scale 0 is the no-effect control and ±100 the full control effect; nearly all actives have a fitted effect of over 60% in size
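Light output from Kinase-Glo luciferase with luciferin and 10 uM ATP in 50 mM imidazole pH 7.2, KCl, MgCl2, Tween 20, BSA; compound pin-delivered, 8-min ambient incubation, then luminescence read.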
HTT aggregate = qHTS Multiplex Assay to Identify Dual Action Probes in a Cell Model of Huntington: Aggregate Formation (GFP); AID 1688, 2009; Potency, µM (doses to about 46.1 µM), for inactives: top-dose activity change, negative = inhibition, hits mostly inhibitors; PC12 HttQ103-GFP aggregates, Acumen cytometry, 40 h; 220,000 tested, 1.1% active; further: on the % scale 0 is the no-effect control and ±100 the full control effect; nearly all actives have a fitted effect of over 60% in size
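Read-out: GFP aggregate count by laser scanning cytometer (488 nm excitation, 500-530 nm emission, 1–25 µm objects >6 SD above background). Cells: PC12, inducible HTTex1-Q103-GFP, 100 nM tebufenozide; compounds titrated.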
Lamin A splicing = qHTS Assay for Modulators of Lamin A Splicing. Potency, µM (top dose mostly 46.1 µM), inactives show top-dose ratio change, negative = inhibition, most hits filed as inhibitors. 200,000 tested, 0.01% active. HeLa LMNA splicing GFP/RFP minigene ratio, 48 h. AID 1487, 2009; active means well fitted inhibition curve with a large enough effect in the signal ratio, with a control signal flat, not every such curve was filed as active; inconclusive means small, poorly fitted or top-dose-only effect, or effect the other way, or a change in a side signal; the % refers to the signal ratio; further: on the % scale 0 is the no-effect control and ±100 the full control effect
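Read-out is the ratio of GFP to DsRed2 object intensity, acquired by 488 nm laser-scanning cytometry on HeLa lamin A-EGFP minigene reporter cells. Compound incubation 48 hrs at 37 °C in Opti-MEM with 2% FBS; DMSO 0.5% final.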
An asterisk follows results filed as active; u = inconclusive; x = not tested or not shown; [ ] = remark or other dose. Compounds with a hit are over-represented: about 9% of the library has one in this group of screens. Unless noted, the call rests on the fitted dose curve; in most records, active means well fitted curve in the direction sought with a large enough effect; inconclusive means small, poorly fitted or top-dose-only effect, or another doubt; inactive means no such curve, though single readings can be large; an effect the other way counts as inactive or inconclusive. Potency means the concentration at half of the fitted maximal effect.

SMILES	HPGD block	ALDH1A1 inh	HTT cytoprotect	KinaseGlo FLuc	HTT aggregate	Lamin A splicing
COc1ccccc1C(=O)N(Cc1ccco1)C1CCS(=O)(=O)C1 (configuration not stated)	-11%	-5%	0%[0.074 µM]	-2%	-4%	4%
Clc1ccccc1-c1nc(N/N=C/c2cccnc2)c2ccccc2n1	14µM*	u	-83%	-6%	-33%	u
O=C(CCCCCn1c(=O)[nH]c2ccccc2c1=O)N1CCN(Cc2ccc3c(c2)OCO3)CC1	-6%	u	2%[10 µM]	-3%	13µM*	-13%
N#CCOc1nc(N2CCCCC2)nc(N2CCCCC2)n1	x	-8%	5%[10 µM]	-2%	-9%[9.22 µM]	x
C/C(CC1CC2=C(CC1(C)C)C(C)(C)CCC2)=N\NC(N)=S (configuration not stated)	u	13µM*	-84%	-6%	-45%	u
COCCn1c(SCC(=O)N2CCC(C)CC2)nc2ccccc2c1=O	-5%	11µM*	-20%	3%	12%[9.22 µM]	-2%
CC(=O)N1CCN(c2ccc(NC(=O)C(C)Oc3ccc(Cl)cc3Cl)cc2)CC1 (configuration not stated)	20µM*	u	3%	5%	19%[9.22 µM]	9%
CCOC(=O)c1sc(NC(=O)c2cc(-c3ccc(C)cc3)nc3ccccc23)c(C#N)c1C	22µM*	u	-70%	-2%	10µM*	6%
Cc1ccc(Nc2c(-c3ccccn3)nc3ccc(C)cn23)cc1	x	-6%	-44%[10 µM]	-1%	11µM*	x
COc1ccccc1NC(=S)NC(=O)c1c(-c2ccccc2Cl)noc1C	x	0.89µM*	5%	-1%	0%	x
O=C(COC(=O)CCSc1ccc(Cl)cc1)NCc1ccccc1Cl	-18%	-14%	x	0%	16µM*	4%
Cc1nn(-c2ccccn2)c2c1C(=O)C(Br)CC2 (configuration not stated)	x	11µM*	u	0%	-12%	u
O=C1CCCN1c1ccc(S(=O)(=O)NCCc2ccc(Cl)cc2)cc1	-17%	u	13%	1%	u	u
CC(C)CCSc1nc2ccccc2[nH]1	x	-8%	-57%	-9%	-11%	-2%[46 µM]
O=c1cc(CSc2nnc(COc3ccccc3Cl)o2)nc2sccn12	18µM*	u	-4%	-2%	0%	9%
COc1cc2[nH]c(=O)n(CCC(=O)N3CCN(Cc4ccc5c(c4)OCO5)CC3)c(=O)c2cc1OC	x	u	-29%	-1%	u	23%[46 µM]
Cc1cccc(-c2oc(C)c(C)[n+]2[O-])c1	-12%	3.5µM*	7%	2%	0%[9.22 µM]	-9%
CCCc1[nH]nc2c1C(c1ccccc1OC)C(C#N)=C(N)O2 (configuration not stated)	-8%	u	0%[10 µM]	-1%	5%	6%
COc1ccc(C2CC(c3ccccc3)=NN2C(=O)CN2CCN(Cc3ccccc3)CC2)cc1 (configuration not stated)	x	-5%	-22%	-1%	u	x
CCOC(=O)c1c(NC(=O)C(C)Sc2cn(C)c3ccccc23)sc2c1CCC2 (configuration not stated)	-12%	25µM*	x	14%	4%	9%
CCOc1ccccc1-n1c(SCC(=O)N2CCCC2)nnc1-c1ccc(O)cc1	-5%	u	-19%	0%	12%	u
CCn1c(SCc2nc3ccccc3s2)nc2cc(S(=O)(=O)N3CCOCC3)ccc21	x	x	-9%[10 µM]	x	x	x
CCn1c(C(C)NC(=O)c2cccs2)nc2ccccc21 (configuration not stated)	-12%	6%	28%[10 µM]	0%	-20%	-12%
C/C(CC1CC(C)(C)OC1=O)=N\NC(N)=S (configuration not stated)	x	x	34%[10 µM]	x	-7%[9.22 µM]	x
Cc1cccc(C(=O)Nc2sc(C)c(-c3ccccc3)c2C#N)c1	u	u	-54%	3%	22µM*	u
CC1=Nn2c(nnc2-c2ccco2)SC1	32µM*	18µM*	4%	-1%	22%	5%
